Results on 40 compounds are retold here after PubChem BioAssay (NCATS).

Where “and” joins values, the source holds several entries; their conditions need not be identical. Equal values may be shown once. Results filed as inconclusive are left out. Entries that show only a call come without a potency. Calls of active or inactive are those of the source. Calls come from the whole dose curve; as a rule, active = well fitted cell-killing curve with a large enough effect; inconclusive = small, poorly fitted or top-dose-only effect; inactive = no such curve, though single readings can be large or run the other way.
Potency is the fitted concentration of half-maximal effect.

A short description of the test: qHTS of pediatric cancer cell lines to identify multiple opportunities for drug repurposing: Primary screen for Saos-2 cells (AID 1347097). Note: nearly all actives have a fitted effect of over 40% in size. As to conditions: Saos-2 viability, CellTiter-Glo ATP luminescence, 48 h; series mostly up to 46 µM. The text has this:
Drug repurposing or repositioning has been offered as a strategy for drug development in oncology programs. This approach has special potential for childhood cancers and other rare or orphan diseases, where the expected return on new drug development has been a disincentive to pharmaceuticals. […] In this project we exploit the poly-pharmacology of drugs to discover new indications via phenotypic screening of a panel of 19 well-characterized cell lines derived from solid tumors seen in children and adolescents. The goal is to identify approved drugs with previously unrecognized anticancer properties that has the potential to reveal new mechanisms and biological processes involved in carcinogenesis or drug resistance. We employed a titration-based paradigm (quantitative high-throughput screening or qHTS), where all compounds were tested at multiple concentrations for their effect on cell viability. Concentration-response curves (CRCs) were derived directly from the primary screen, and both potency and efficacy values were used to identify compounds with robust bioactivity profiles. We screened the NIH Chemical Genomics Center (NCGC) Pharmaceutical Collection (NPC) and Mechanism Interrogation Plate (MIPE) small molecule collections of approved and investigational compounds against these cell lines; and measured metabolically active cells after 48 hours of compound treatment as a proxy for cell viability. […] Assay Submitter: Nathalia J. Martinez, National Center for Advancing Translational Sciences, National Institutes of Health, Rockville, MD, USA; email: natalia.martinez@nih.gov Shen, M et al. Quantitative high-throughput phenotypic screening of pediatric cancer cell lines identifies multiple opportunities for drug repurposing. Oncotarget 2017 Dec 19;9(4):4758-4772. PMID 29435139.
The cells were obtained from University of North Carolina (UNC), Pediatric Preclinical Testing Program (PPT), and Coriell Institute (CI). qHTS cell viability assay: Cells were assayed in growth media at a density of 500-1,000 cells/well. Five microliters of cells were dispensed into 1,536-well, white, solid-bottom, TC-treated plates (Greiner Bio One) using a multidrop dispenser and incubated at 37 degrees C, 5% CO2, under a humidified atmosphere for 5 hours. Twenty-three nanoliters of compounds and controls (neutral control DMSO or positive control bortezomib at final concentration of 2.3 µM) were subsequently transferred by Kalypsys pintool. For primary screens, the MIPE collection was tested at 11-point dilutions (final concentrations range from 0.78 nM to 46 µM) and the NPC collection at 8-point dilutions (final concentrations range from 0.59 nM to 46 µM). Compounds tested in follow-up screens were assayed at 11-point dilutions. Cells were incubated for 48 hours, followed by addition of 3 µL of CellTiter-Glo (Promega). After a 15 min incubation at room temperature, samples were analyzed for luminescence intensity using a ViewLux High-throughput CCD imager equipped with clear filters.
In general terms: Quantitative high-throughput screening tests each substance at several concentrations.
With `NP(N)(=O)NC(=O)c1ccc(F)cc1`, the Potency result is “inactive”.

As to `CCN(C(C)=O)c1cccc(-c2ccnc3c(C#N)cnn23)c1`, the Potency result was “inactive”.

Consider `NCCc1cc(O)c(O)cc1O`, for which the Potency entry is “inactive”.

Consider `CCN(CC)CCN1C(=O)CN=C(c2ccccc2F)c2cc(Cl)ccc21`, for which the Potency result was “inactive”.

Regarding `CC[N+](CC)(CC)CC`, the Potency entry was “inactive”.

For the compound `O=C(NC(O)C(Cl)(Cl)Cl)NC(O)C(Cl)(Cl)Cl` (stereo not given), the Potency entry is “inactive”.

As to `Oc1cc(Cl)ccc1Oc1ccc(Cl)cc1Cl`, the Potency is 24.8 µM (active) and 26.6 µM (active).

Turning to `CC(C)(C)CC(C)(C)c1ccc(O)cc1`, the Potency was 30.6 µM (active) and 21.1 µM (active).

Consider `O=c1[nH]c2ccccc2n1CCCN1CCC(n2c(=O)[nH]c3cc(Cl)ccc32)CC1`, for which the Potency result was “inactive”.

For the compound `CC(C)(N)Cc1ccc(Cl)cc1`, the Potency result is “inactive”.

Turning to `c1ccc2c(c1)Nc1ccccc1S2`, the Potency was 48.6 µM (active).

For `O=C(O)C(=O)c1cn(Cc2ccccc2)c2ccc(-c3ccc(OC(F)(F)F)cc3)cc12`, the Potency is 23.5 µM (active).

Take `O=[N+]([O-])c1cc([As](=O)(O)O)ccc1O`: the Potency result is “inactive”.

On to `CCCC1CCCCN1` (stereo not given), for which the Potency result is “inactive”.

As to `CC[N+]1(C)CCCC(OC(=O)C(O)(c2ccccc2)c2ccccc2)C1` (stereo not given), the Potency entry was “inactive”.

`Cn1c(CCCC(=O)O)nc2cc(N(CCCl)CCCl)ccc21`: the Potency entry is “inactive”.

In the case of `OCCOc1ccccc1`, the Potency entry was “inactive”.

With `CC[C@@H](CO)NC(=O)[C@@H]1C=C2c3cccc4[nH]cc(c34)C[C@H]2N(C)C1`, the Potency entry is “inactive”.

Take `C#CCOC(C(=O)OCCN(C)C)(c1ccccc1)c1ccccc1`: the Potency entry is “inactive”.

Take `NN=C(N)N`: the Potency entry is “inactive”.

Regarding `CC(CCc1ccccc1)NC(C)C(O)c1ccc(O)cc1` (stereo not given), the Potency result is “inactive”.

Take `Cc1sc2c(c1C)C(c1ccc(Cl)cc1)=N[C@@H](CC(=O)OC(C)(C)C)c1nnc(C)n1-2`: the Potency was 1.48 µM (active).

As for `Nc1ccncc1`, the Potency entry is “inactive”.

For the compound `C=CCN1CC[C@]23c4c5ccc(O)c4O[C@H]2C(=O)CC[C@@]3(O)[C@H]1C5`, the Potency entry was “inactive”.

In the case of `CN1CCN(C(=O)O[C@H]2c3nccnc3C(=O)N2c2ccc(Cl)cn2)CC1`, the Potency result is “inactive”.

In the case of `CCN(CC)C(=O)N[C@@H]1C=C2c3cccc4[nH]cc(c34)C[C@@H]2N(C)C1`, the Potency entry is “inactive”.

On to `CN(C)[C@@H]1C(=O)C(C(N)=O)=C(O)[C@@]2(O)C(=O)C3=C(O)c4c(O)cccc4[C@@](C)(O)[C@H]3C[C@@H]12`, for which the Potency result is “inactive”.

With `C[C@]12CCC(=O)C(O)=C1CC[C@@H]1[C@@H]2CC[C@]2(C)C(=O)CC[C@@H]12`, the Potency entry was “inactive”.

For `COc1ccccc1N1CCNCC1`, the Potency entry is “inactive”.

Consider `CC1OC(C)OC(C)O1` (stereo not given), for which the Potency result was “inactive”.

`CCCC(C)(COC(N)=O)COC(=O)NC(C)C` (stereo not given): the Potency result is “inactive”.

Regarding `COC[C@H]1OC(=O)c2coc3c2[C@@]1(C)C1=C(C3=O)C2CCC(=O)[C@@]2(C)C[C@H]1OC(C)=O` (stereo not given in full), the Potency is 4.69 µM (active).

As to `FC(F)(F)c1cccc(C2=CCN(CCc3ccc4ccccc4c3)CC2)c1`, the Potency result is “inactive”.

In the case of `CCC1(C2=NCCN2)Cc2ccccc2O1` (stereo not given), the Potency entry was “inactive”.

As to `CC[C@@H](CO)NC(=O)[C@@H]1C=C2c3cccc4c3c(cn4C)C[C@H]2N(C)C1`, the Potency result is “inactive”.

As for `Cc1ncc(CNC(=O)N(CCCl)N=O)c(N)n1`, the Potency entry is “inactive”.

As for `CCOP(=S)(OCC)Oc1cc(C)nc(C(C)C)n1`, the Potency entry is “inactive”.

Regarding `COc1ccc(C(=O)c2c(C)n(CCN3CCOCC3)c3ccccc23)cc1`, the Potency result is “inactive”.

Take `CNCC(O)c1ccc(O)cc1` (stereo not given): the Potency result was “inactive”.

As to `C[C@@H]1O[C@@H](O[C@H]2C[C@@H](O)[C@]3(CO)[C@H]4[C@H](O)C[C@]5(C)[C@@H](C6=CC(=O)OC6)CC[C@]5(O)[C@@H]4CC[C@]3(O)C2)[C@H](O)[C@H](O)[C@H]1O`, the Potency was 59 nM (active) and 75 nM (active).
